ChEMBL document CHEMBL4513141, “CO-ADD screening of NIH (USA) - Clinical Collection” (2021)
The whole screen tested about 23,000 compounds, of which about 30 (0.1%) showed an effect of 50% or more. The sample holds strong results, similar compounds and a random draw of the others, so the mix is not that of the screen. Entries with a potency or affinity are not part of this list.

system: Pseudomonas aeruginosa; conditions: Concentration 20 uM; ASSAY_TEST Inhibition of Bacterial Growth; detection method Absorption (OD600); MEDIA CAMHB; plate type 384well; NBS; CORNING #3640; time 18 hr

Structure (SMILES) | Inhibition
Cc1nnc2n1-c1ccc(Cl)cc1C(c1ccccc1)=NC2 [ALPRAZOLAM] | 52.22%
CN1C(=O)CN=C(c2ccccc2)c2cc(Cl)ccc21 [DIAZEPAM] | 6.74%
Cn1c(=O)c2nc[nH]c2n(C)c1=O.O [THEOPHYLLINE] | 16.98%
Cc1ncc2n1-c1ccc(Cl)cc1C(c1ccccc1F)=NC2.Cl [MIDAZOLAM HYDROCHLORIDE] | 11.86%
